Test results as given in PubChem BioAssay (EPA / NIEHS).
The source made the active and inactive calls. The calls were made as follows: active = hit-call score of the fitted dose curve at least 0.9, where 1 is the maximum; inactive = score below 0.9.

read-out: BCL2L11 (gene 10018); test: LTEA_HepaRG_BCL2L11: Life Technologies and Expression Analysis (LTEA) Assay for Bcl-2 (BCL2L11) gene using HepaRG (AID 2283473); conditions: mRNA level, 48 h; actives raise or lower the signal
Procedure: LTEA_HepaRG is a cell based, multiplexed-readout assay that uses HepaRG, a human liver cell line, with measurements taken at 48 hours after chemical dosing on a 96-well plate.LTEA_HepaRG_BCL2L11 is one of 102 assay component(s) measured in the LTEA HepaRG cell culture assay. It is a marker of Cell proliferation, survival, death.Data from the assay component LTEA_HepaRG_BCL2L11 was analyzed into 1 endpoint. This assay endpoint, LTEA_HepaRG_BCL2L11, was analyzed with bidirectional fitting relative to DMSO as the negative control and baseline of activity. Using a type of inducible reporter, measures of mRNA induction for gain or loss-of-signal activity can be used to understand regulation of transcription factor activity. To generalize the intended target to other relatable targets, this assay endpoint is annotated to the cell cycle intended target family, where the subfamily is Cell proliferation, survival, death.
A total of 1060 chemcials from the ToxCast library were tested in eight-point concentration-response experiments. Cell culture and cytotoxicity assays were conducted at Thermo Fisher Scientific's Custom Services facility (Madison, WI). A single lot of human HepaRG cells (Thermo Fisher Scientific, Frederick, MD) was used for the cell culture experiments. 96-well format collagen type I coated plates of human HepaRG cells were prepared using established methods. Briefly, cryopreserved HepaRG cells were thawed, plated at a density of approximately 100,000 cells/well in HepaRG Thaw, Plate, and General Purpose media (HPRG770, Thermo Fisher Scientific), and incubated for 48 hours. 0.5% DMSO was selected as vehicle control to balance the requisite need of DMSO in HepaRG cultures to maintain differentiation (for example, baseline metabolism, proportions of hepatocytes vs. cholangiocytes), while enabling further hepatic receptor pathway activation (for example, PXR and CAR) in response to chemical exposure. 48 hours after plating, the culture medium was replaced with HepaRG Serum-Free Incudtion Media. Cells were exposed to each test chemical in duplicate and maintained in CO2 incubators for another 48 hours. Chemical plates were thawed to room temperature and 200x concentrations of treatment groups were prepared. 8-point conentration-reponse curves were made with the highest exposure at 100 uM, followed by half-log dilutions, all in 0.5% DMSO. Each test plate contained variouse controls, induction positive controls (1mM phenobarbital), cytotoxicity positive controls ([…] aflatoxin B1), vehicle controls (0.5% DMSO), and total lysis controls (0.5% DMSO). Cell morphology images were taken using an Essen IncuCyte FLR automated microscope, with six 96-well plates imaged in about 24 minutes. Images were captured and exported and JPEG files. Spent culture media was transfered to black-well plates for the LDH assay, and remaining media was sorted at -80 C for later use. Cells were treated with RLT buffer and frozen until shipped for gene expression analysis. Total RNA was isolated from the cell suspension in 75 uL of Buffer RLT (Qiagen, Germantown, MD 20874) by Quintiles/Expression Analysis (Durham, NC) using a custom isolation procedure. Total RNA from each plate well was transferred to a preamplification plate. Fluidigm's 96.96 Dynamic ArrayTM (Fluidigm, Amsterdam, the Netherlands) technology was used for gene expression analyses by quantitative reverse transcription polymerase chain reaction (qRT-PCR, performed by Quintiles/Expression Analysis, Durham, NC)89. Standard TaqManTM Assays (Applied Biosystems/ThermoFisher Scientific, Foster City, CA) were used to assess the expression of 93 genes selected based on their selectivity and sensitivity to important hepatic receptors known to be modulated by environmental chemicals; importance in human hepatocyte functionality; and hepatotoxicity. […]

| Structure (SMILES) | outcome | AC50 |
| --- | --- | --- |
| CN1CCC[C@H]1c1cccnc1 | inactive |  |
| CN1CCN(c2ccccc2/C=C2\SCCN(c3ccc(Cl)c(Cl)c3)C2=O)CC1 | inactive |  |
| CCCCCCC(=O)O | inactive |  |
| CC(C)(C)c1cccc(C(C)(C)C)c1O | inactive |  |
| O=C(OCCOCCOC(=O)c1ccccc1)c1ccccc1 | inactive |  |
| CCC(C)(C)C1CCC(O)CC1 (stereo not given) | inactive |  |
| Cc1oc(-c2ccccc2)nc1CCOc1ccc(C[C@H](Nc2ccccc2C(=O)c2ccccc2)C(=O)O)cc1 |  | 84.6 µM (active) |
| CC(=O)NC1(c2cccc(F)c2)CCN(CC[C@@]2(c3ccc(Cl)c(Cl)c3)CN(c3ccccc3)C(=O)CO2)CC1 |  | 59.6 µM (active) |
| Oc1cc2ccccc2c2ccccc12 | inactive |  |
| COC(=O)CCCCC(=O)OC | inactive |  |
| c1ccc2c(c1)Cc1ccccc1-2 | inactive |  |
| c1ccc2c(c1)ccc1ccccc12 | inactive |  |
| COCC(C)O (stereo not given) | inactive |  |
| CCCCCCCCCCCCN1CCCC1=O | inactive |  |
| CC[C@H](C)[C@@H](C(=O)O)n1sc2ccccc2c1=O | inactive |  |
| CCCOC(=O)c1ccc(O)cc1 | inactive |  |
| OC1CCCCC1 | inactive |  |
| CC(C)(C)c1ccc(O)c(C(C)(C)C)c1 | inactive |  |
| Cc1cc(C)c(O)c(C)c1 | inactive |  |
| CC1=C(/C=C/C(C)=C/C=C/C(C)=C/C(=O)O)C(C)(C)CCC1 | inactive |  |

| Structure (SMILES) | outcome | AC50 |
| --- | --- | --- |
| CC#C[C@]1(O)CC[C@H]2[C@@H]3CCC4=CC(=O)CCC4=C3[C@@H](c3ccc(N(C)C)cc3)C[C@@]21C |  | 27.3 µM (active) |
| OCCC(F)(F)C(F)(F)C(F)(F)C(F)(F)C(F)(F)C(F)(F)C(F)(F)C(F)(F)F | inactive |  |
| CCN(CC)CCNc1ccc(CNC=O)c2sc3ccc(OC)cc3c(=O)c12 |  | 21.9 µM (active) |
| OCCC(F)(F)C(F)(F)C(F)(F)C(F)(F)C(F)(F)C(F)(F)F | inactive |  |
| CCCCCCCCC(=O)O | inactive |  |
| NC(=O)N(O)[C@@H]1C=C[C@H](Oc2cccc(Oc3ccc(F)cc3)c2)C1 |  | 12.3 µM (active) |
| CN(C)C=O | inactive |  |
| N#C[C@@H]1CC(F)(F)CN1C(=O)CNC1CC2CCC(C1)N2c1ncccn1 (stereo not given in full) | inactive |  |
| C#C[C@]1(O)CC[C@H]2[C@@H]3CCC4=CC(=O)CC[C@@H]4[C@H]3CC[C@@]21C | inactive |  |
| Cc1cc(CCN2CCN(c3nsc4ccccc34)CC2)cc2c1NC(=O)CC2(C)C | inactive |  |
| Nc1cccc2c(N)cccc12 | inactive |  |
| C[C@@H]1C[C@H]2[C@@H]3CCC4=CC(=O)C=C[C@]4(C)[C@@]3(F)[C@@H](O)C[C@]2(C)[C@@]1(O)C(=O)COP(=O)(O)O | inactive |  |
| O=[N+]([O-])c1ccc(O)cc1 | inactive |  |
| CC(C)CCCCCCOC(=O)CCCCC(=O)OCCCCCCC(C)C | inactive |  |
| O=c1c(-c2ccc(O)cc2)coc2cc(O)ccc12 | inactive |  |
| CCC(=C(c1ccc(O)cc1)c1ccc(OCCN(C)C)cc1)c1ccccc1 |  | 82.9 µM (active) |
| CCCCCCCC(=O)O | inactive |  |
| CC[C@H](c1ccc(O)cc1)[C@@H](CC)c1ccc(O)cc1 |  | 77.7 µM (active) |
| CCc1ccc(CCOc2ccc(CC3SC(=O)NC3=O)cc2)nc1 (stereo not given) | inactive |  |
| CCCCC(CC)COC(=O)CCCCC(=O)OCc1ccccc1 (stereo not given) | inactive |  |
